Source: PubChem BioAssay AID2751 (The Scripps Research Institute Molecular Screening Center, 2010)
The whole screen tested about 320,000 compounds, of which about 2,200 (0.69%) were called active. No stated cut-off is given here; in the data, active means inhibition above about 43%; inactive means the rest. Only a selection was taken, and actives are over-represented in it overall.

target: Prolyl endopeptidase-like (Homo sapiens) (UniProt Q4J6C6); test: human PREPL activity-probe blockers – biochemical, fluorescence polarization, primary screen (AID 2751); details: recombinant PREPL, fluorescence polarization activity-based probe; at 5.96 µM; active compounds read high;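 further: 0% = enzyme with DMSO and 100% = wells lacking enzyme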
Sequence (Q4J6C6 whole entry, looked up): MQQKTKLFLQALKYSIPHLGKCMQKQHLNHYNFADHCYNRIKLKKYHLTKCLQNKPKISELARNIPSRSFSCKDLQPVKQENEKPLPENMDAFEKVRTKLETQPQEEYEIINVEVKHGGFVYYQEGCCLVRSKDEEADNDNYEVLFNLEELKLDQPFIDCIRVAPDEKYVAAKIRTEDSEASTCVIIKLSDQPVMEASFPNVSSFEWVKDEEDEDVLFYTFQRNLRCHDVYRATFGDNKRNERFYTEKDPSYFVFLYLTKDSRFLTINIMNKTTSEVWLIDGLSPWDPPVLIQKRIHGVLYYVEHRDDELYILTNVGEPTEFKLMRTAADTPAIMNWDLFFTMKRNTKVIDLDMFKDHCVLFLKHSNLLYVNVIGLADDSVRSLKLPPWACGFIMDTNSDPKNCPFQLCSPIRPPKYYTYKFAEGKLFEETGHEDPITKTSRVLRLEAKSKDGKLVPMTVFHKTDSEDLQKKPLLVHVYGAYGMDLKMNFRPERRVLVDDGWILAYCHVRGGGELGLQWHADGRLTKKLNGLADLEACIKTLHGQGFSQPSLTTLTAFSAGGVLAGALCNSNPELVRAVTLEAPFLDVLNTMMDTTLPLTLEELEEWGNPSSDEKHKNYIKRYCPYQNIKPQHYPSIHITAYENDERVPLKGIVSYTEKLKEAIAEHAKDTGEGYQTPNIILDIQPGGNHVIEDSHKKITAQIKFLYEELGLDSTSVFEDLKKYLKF

Row | SMILES | inhibition
1 | CCn1nc(C(=O)NNS(=O)(=O)c2cc(/C=C/C(=O)O)cc(OC)c2OC)c2ccccc2c1=O | 1.44% (inactive)
2 | CCCCN(C(=O)c1ccc(C)o1)c1c(N)n(CCCC)c(=O)[nH]c1=O | -0.55% (inactive)
3 | Oc1ccccc1-c1cc(-c2ccc(Cl)cc2)n[nH]1 | -35.8% (inactive)
4 | Oc1ccc2ccccc2c1N=Nc1nccs1 | 50.7% (active)
5 | CCc1nc(NCCO)c(C#N)c2c1CCCC2 | 7.84% (inactive)
6 | C=CCOc1ccc(/C=C/C(=O)OCC(=O)NC(C)c2ccc(F)cc2)cc1 (stereo unspecified) | 5.51% (inactive)
7 | Cc1cc(=O)n(C)c(=O)n1CCCNc1ccccc1 | 2.85% (inactive)
8 | C#CCOCCOCCOCCNc1nc(N2CCN(C(=O)CCCCCCCCCCNC(=O)[C@H]([C@@H](C)CC)n3cc(CCCCN=C(N)N)nn3)CC2)nc(N2CCN(C(=O)CCCCCCCCCCNC(=O)[C@H](CO)n3cc(CCCSC)nn3)CC2)n1 | 29.9% (inactive)
9 | CCN(Cc1ccccc1)C(=O)CN1C(=S)NC(C)(C)CC1C (stereo unspecified) | -2.69% (inactive)
10 | CCC(CO)Oc1cc(NC(=O)c2cccc3ccccc23)c2ncn(C(C)C)c2c1 (stereo unspecified) | 18.7% (inactive)
11 | COC(=O)Cc1nc2ccccc2[nH]1 | 47.1% (active)
12 | O=C(CN1C(=O)NC2(CCCCC2)C1=O)NCCc1c[nH]c2ccccc12 | 6.75% (inactive)
13 | CN1C(=O)c2cccc3c(N)ccc(c23)C1=O | 14.4% (inactive)
14 | N#C/C(=C/c1ccc(N2CCOCC2)o1)C(=O)N1CCOCC1 | 7.19% (inactive)
15 | CCc1nc2ccc(C(=O)N3CCN(c4cccc(Cl)c4)CC3)cc2nc1CC | -11.3% (inactive)
16 | Cc1ccc(C2CC(c3cccc(C)c3)n3nc(N)nc3N2)cc1 (stereo unspecified) | 54.5% (active)
17 | Cc1nc([N+](=O)[O-])nn1C12CC3CC(CC(Br)(C3)C1)C2 | 45.5% (active)
18 | CC1=CC(C)(C)NC(=S)N1c1ccccc1 | 0.44% (inactive)
19 | N=c1n(Cc2ccc(Cl)cc2)c2ccccc2n1CC(O)c1ccco1 (stereo unspecified) | 16.6% (inactive)

Row | SMILES | inhibition
20 | O=C1N[C@@H](c2ccccc2)COC(=O)[C@H](Cc2ccc(F)cc2)C/C=C\C[C@@H]1CC(=O)N(CCO)Cc1ccccc1 | 36% (inactive)
21 | Cc1ccc(Cn2c(SCC(=O)N/N=C/c3ccccc3OCC(=O)O)nc3ccccc32)cc1 | -29% (inactive)
22 | CCC(=O)Nc1ccc(C(=O)N2CCN(C(=O)c3ccco3)CC2)cc1 | -4% (inactive)
23 | CCCC[C@@H]1CN=C(N)N1CCc1cccc(F)c1 | -6.23% (inactive)
24 | Cc1ccc(C23CC4CC(CC(C(=O)NCC(=O)O)(C4)C2)C3)cc1 | 5.03% (inactive)
25 | CC(=O)N1CCN(c2ccc(NCc3ccc(C(C)C)cc3)cc2)CC1 | 66.9% (active)
26 | CC(C)n1cnc2c(NCc3ccccc3)cc(N[C@@H](CO)Cc3ccccc3)cc21 | 62% (active)
27 | CCN1CC(CN(C)Cc2nc(-c3ccc(Cl)cc3)no2)CC1=O (stereo unspecified) | 18.3% (inactive)
28 | O=C1c2ccccc2C(=O)c2c1cccc2N1CCN(Cc2ccccc2)CC1 | 34.3% (inactive)
29 | CCOC(=O)c1cc(C#N)c(N2CCCCC2)nc1-c1ccccc1 | -11.5% (inactive)
30 | CC(C)CN(C(=O)CN1CCN(S(=O)(=O)c2ccccc2)CC1)c1c(N)n(CC(C)C)c(=O)[nH]c1=O | 9.18% (inactive)
31 | COc1c(O)ccc2c1CN1CCc3cc4c(cc3C1C2)OCO4 (stereo unspecified) | 16.4% (inactive)
32 | COc1cccc(NC(=O)c2nn(C34CC5CC(CC(C5)C3)C4)cc2[N+](=O)[O-])c1 | 1.65% (inactive)
33 | Cc1ccc(S(=O)(=O)N2CCN=C2SCc2c(F)cccc2Cl)cc1 | 11.2% (inactive)
34 | CC(C)(C)OC(=O)C[C@@H]1C/C=C\C[C@@H](CC(=O)N(CCO)Cc2ccccc2)C(=O)N[C@H](Cc2ccccc2)COC1=O | 14.3% (inactive)
35 | O=C1N=C(N2CCc3ccccc3C2)S/C1=C\c1ccc(O)cc1 | 47.4% (active)
36 | CC(C)c1ccc(S(=O)(=O)N2CCN(C(C)C(=O)NC3CCCC3)CC2)cc1 (stereo unspecified) | 5.61% (inactive)
37 | O=c1oc(-c2ccccc2NS(=O)(=O)c2ccc(Cl)cc2)nc2ccccc12 | 6.42% (inactive)
38 | CCC(=O)N1c2ccc(S(=O)(=O)NCc3ccco3)cc2CC1C (stereo unspecified) | -3.18% (inactive)

Row | SMILES | inhibition
39 | COc1cc2c(cc1O)[C@H](Cc1ccc(Oc3cc(C[C@@H]4NCCc5cc(OC)c(O)cc54)ccc3O)cc1)NCC2 | 46.2% (active)
40 | CC(C)(CNC(=O)c1ccc(Cl)c(S(=O)(=O)N2CCc3ccccc3C2)c1)N1CCOCC1 | -27.3% (inactive)
41 | CC1CCN(C(=O)c2ccc3c(=O)n4c(nc3c2)CCCCC4)CC1 | 10.4% (inactive)
42 | CCC/C(C)=N\Nc1nc2c(c(=O)n(C)c(=O)n2C)n1C | 11.5% (inactive)
43 | O=C(NN=Cc1ccc(N2CCOCC2)cc1)c1cc2ccccc2cc1O | 19.7% (inactive)
44 | COCCNC(=O)Nc1ccc2nc(-c3ccco3)c(-c3ccco3)nc2c1 | 39.5% (inactive)
45 | S=C(NCCC1=CCCCC1)Nc1ccccc1 | 9.47% (inactive)
46 | CCN1/C(=C\c2ccc3ccccc3[n+]2CC)Sc2cc(C)ccc21 | 52.8% (active)
47 | O=C(CSc1ncnc2sccc12)N1CCN(C(=O)c2cccs2)CC1 | 6.26% (inactive)
48 | CS(=O)(=O)N(CC(=O)N1CCOCC1)c1cccc(Cl)c1Cl | 1.45% (inactive)
49 | CCn1c(=S)sc2c(=O)n(CC(=O)Nc3ccc(OC)cc3)c(C)nc21 | 7.88% (inactive)
50 | Cc1ccc(S(=O)(=O)c2nc(-c3cccs3)oc2NCc2cccnc2)cc1 | 8.75% (inactive)
51 | COCCN(CCOC)c1nc(N)c2c(N)nc3c(c2c1C#N)CC(=O)N3Cc1ccc(Cl)cc1 | 47.7% (active)
52 | Cc1ccc(N2CCN(/N=C/c3cccs3)CC2)cc1 | 10.6% (inactive)
53 | O=C(NCC(=O)N1CCN(c2ccccc2F)CC1)c1cccs1 | 3.72% (inactive)
54 | O=C(O)CSCc1ccc(C(=O)O)o1 | 7.09% (inactive)
55 | O=C(CCN1C(=O)COc2ccccc21)NCCCN1CCN(c2ccc(F)cc2)CC1 | 35.5% (inactive)
56 | CC1(C)CC[C@@]2(C(=O)O)C(C1)C1=CCC3[C@@]4(C)CC[C@H](O)C(C)(C)C4CC[C@@]3(C)[C@]1(C)C[C@H]2O (stereo partly specified) | 21.2% (inactive)
